AI-2 QS modul: Vibrio harveyi AI-2 quorum sensing modulators, primary screen, JMH597 strain, luminescence/OD600 ratio; Vibrio harveyi JMH597 AI-2 luminescence/OD600 ratio, 9 h; hits give low values; strain lacks LuxN and CqsS sensors; 0 = neutral-control median; activity change, % at 7.5 µM; 0.4% of 300,000 active; AID 2094, 2009; in the data active means activity change below about -75%, passing the limit was not always enough;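 further: luminescence divided by OD600 gain over 9 h not by final OD600 alone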
HSP90 inh: HSP90 inhibitors, primary screen, cell lysate, luminescence. 0.91% of 290,000 active. inhibition, % at 5.6 µM. AID 1789, 2009. Rabbit reticulocyte lysate, luciferase refolding luminescence, 3 h. Heat shock protein HSP 90 (rabbit reticulocyte lysate; luciferase refolding);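 active means inhibition above the screen-wide mean plus 3 SD, computed separately per campaign, cut at about 16% in these data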;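 further: 0% = DMSO wells and 100% = 60 µM geldanamycin wells; inhibitors lower the luminescence because luciferase stays unfolded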
FXN GAA850 act: FXN promoter activators, primary screen, cell-based, luciferase luminescence, HEK293 lucGAA850. 0.56% of 360,000 active. HEK293 lucGAA850 FXN promoter luciferase reporter, 24 h; percent of 10 µM SAHA response. activation, % at 6 µM;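 active means activation above the average of all compounds screened plus 3 SD, cutoff fixed separately per campaign, cut at about 7.5% in these data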;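 further: 0% = DMSO wells and 100% = 10 µM SAHA wells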
HSF1 inh: HSF1 inhibitors in luciferase reporter cells, primary screen, cell-based, NIH3T3, luminescence. NIH3T3-HGL HSE-luciferase, MG132-induced, luminescence 8 h; hits give low values. activity change, negative = inhibition, % at 7.5 µM (by protocol). 0.77% of 300,000 active. AID 2098, 2009;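 active means more than half of replicate wells show activity change below -50%, luminescence cut by over half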;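 further: luciferase reports HSF-1 transcriptional activity via heat shock element; 0% = median of DMSO wells and -100% = zero luminescence signal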
SMARCA2 activ: SMARCA2 (BRM) function activators, primary screen, cell-based, luminescence, high throughput; MG213 cells, MMTV-luciferase reporter, dexamethasone, overnight; activation, % at 9.1 µM; 1% of 370,000 active; in the data active means activation above about 7.8%;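 further: 0% = vehicle wells and 100% = reference activator wells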
PG9 binder: binders of HIV-1 gp120 antibody PG9, primary screen, biochemical, TR-FRET | 0.43% of 360,000 active | AID 624416, 2012 | TR-FRET gp120-PG9 antibody binding | inhibition, % at 6.7 µM; in the data active means inhibition above about 8.5%
PG9 bind confirm: binders of anti-gp120 antibody PG9, confirmation, biochemical, TR-FRET. inhibition, % at 6.7 µM. shares compounds with PG9 binder. TR-FRET PG9 antibody binding. AID 651571, 2012. 90% of 1,500 active; in the data active means inhibition above about 9%
PGV04 counter: binders of control antibody PGV04, counter-screen for PG9 antibody binder project, biochemical, TR-FRET, distinct HIV envelope site; shares compounds with PG9 binder; TR-FRET PGV04 antibody-gp120 binding; inhibition, % at 6.7 µM; 95% of 1,500 active; AID 651604, 2012; in the data active means inhibition above about 9.5%
PG9 binder DR: small-molecule binders of antibody PG9, dose response, biochemical, TR-FRET, HIV-1 gp120 antibody. shares compounds with PG9 binder. TR-FRET PG9 antibody-gp120 binding inhibition. IC50, µM. 95 tested, under 10 active; in the data active means IC50 below about 10 µM
PGV04 DR counter: binders of control antibody PGV04, dose response, counter-screen for PG9 antibody binder project, biochemical, TR-FRET, distinct HIV envelope site; TR-FRET binding to control antibody PGV04; IC50, µM; shares compounds with PG9 binder; 20% of 95 active
PG126 DR counter: binders of control antibody PG126, dose response, counter-screen for PG9 antibody binder project, biochemical, TR-FRET, distinct HIV envelope site | IC50, µM | TR-FRET binding to antibody PG126, counterscreen | shares compounds with PG9 binder | AID 651939, 2012 | 20% of 95 active
Numbers without * were called inactive; i = inactive; / = no result shown. In the library only some 3.4% were active in any assay of this set; here they are far more common. Unless noted, no stated cut-off is given here; in the data, active means IC50 below about 9 µM; inactive means the rest.

SMILES	AI-2 QS modul	HSP90 inh	FXN GAA850 act	HSF1 inh	SMARCA2 activ	PG9 binder	PG9 bind confirm	PGV04 counter	others
O=C(COC(=O)c1ccccc1O)NNC(=O)c1ccc(Br)cc1	/	/	4	/	-2	9.5*	14*	25*
COc1cccc(-c2ccc(C#N)c(SCC(=O)NCc3ccco3)n2)c1	5	2	1	6	-2	11*	20*	36*
O=S1(=O)c2c(cccc2N2CC[C@H](O)C2)O[C@H]2CCN1C2	/	/	/	/	0	/	/	/
Cc1ccc(C)c(OCc2cc(C(=O)N3CC[C@@H]4CCCC[C@H]4C3)no2)c1	8	0	4	13	1	-1	/	/
CCc1nc2c(OCc3ccc4c(c3)OCO4)cccn2c1N(C=O)Cc1ccccc1	/	/	2	/	-4	-1	/	/
CC(=O)c1sccc1NC(=O)c1ccccc1C(=O)O	20	3	3	-1	-3	36*	39*	47*
COC(=O)Cc1ccc2sc(-c3ccccc3)nc2c1	32	-3	4	30	3	1	/	/
COc1ccc(NC(=O)c2cn3c(nc4ccccc43)c(C#N)c2C)cc1	-4	0	-1	2	-1	0	/	/
N#Cc1ccc(-c2ccc(OCC(=O)Nc3cccnc3)cc2)cc1	29	-7	0	0	-4	1	/	/
CC(C)N(c1cc(=O)nc2ccccn12)C(C)C	/	/	/	/	2	0	/	/
O=C(COc1ccccc1)Nc1nc2cc3c(cc2s1)OCO3	-5	1	0	1	1	21*	33*	46*
S=c1nc(COc2ccccc2)[nH]c2ccccc12	-4	-1	1	7	6	13*	9.2*	9.4*
CC[C@@]1(c2cccc(Cl)c2)C(=O)N(C(=O)OC(C)C)N1C(=O)OC(C)C	/	/	/	/	-2	/	/	/
CC(=O)Nc1cccc(-c2cn3ccc(C)cc3n2)c1	22	2	5	19	5	-1	/	/
Cc1ccc(NC(=S)N2CCn3cccc3C2c2cccnc2)cc1 (configuration not stated)	-3	-3	-1	5	-4	-2	/	/
CCOC(=O)c1cnc2c(Cl)cc(Cl)cc2c1NCCOCCO	21	0	-1	0	-2	13*	9.7*	12*
CCCCCc1c(C)nc(SCC(=O)O)[nH]c1=O	16	1	1	-3	0	1	/	/
COc1ccccc1C(=O)Nc1nc2ccc(S(C)(=O)=O)cc2s1	6	-1	0	9	-2	19*	27*	37*
COC(=O)Nc1nc(-c2ccccc2)c(C(=O)c2ccc(Cl)cc2)s1	-2	2	-2	-19	0	44*	44*	65*
COc1cccc(N(C)C(=O)[C@@H](C)[C@@H](O)c2ccc(C(C)=O)cc2)c1	/	/	/	/	-3	/	/	/
COC(=O)Cn1c(=NC(=O)c2sc3ccccc3c2Cl)sc2cc(S(N)(=O)=O)ccc21	17	-1	3	-4	-3	11*	22*	28*
CC(=O)NC1CCCCN(C)C1=O (configuration not stated)	/	/	/	/	0	0	/	/
CC(C)(C)c1ccc(C(=O)NCc2ccccc2)cc1	10	0	3	12	3	-1	/	/
COC(=O)C1CN(Cc2ccccc2)CCS(=O)(=O)N1Cc1cn(Cc2ccc(F)cc2)nn1 (configuration not stated)	/	/	/	/	4	/	/	/
COc1ccc(/C=N\Nc2ccc([N+](=O)[O-])cc2[N+](=O)[O-])c(C(=O)O)c1OC	22	-2	-2	-2	0	-1	/	/
SMILES	AI-2 QS modul	HSP90 inh	FXN GAA850 act	HSF1 inh	SMARCA2 activ	PG9 binder	PG9 bind confirm	PGV04 counter	others
CCCCN1CC(COCc2ccccc2)Oc2cccc(Oc3ccc(F)cc3OC)c2S1(=O)=O (configuration not stated)	/	/	/	/	-3	0	/	/
COc1ccc2c(c1)oc(=O)c1c3ccccc3[nH]c21	11	2	8	21	0	13*	8.9*	21*
Cc1nnc(NC(=O)c2ccc3ccccc3c2)s1	27	-1	5	22	2	0	/	/
Cc1cnc(NC(=O)CCCSc2nc3ccccc3s2)s1	14	1	1	-10	0	13*	18*	25*
CCc1nonc1NC(=O)c1oc2cc(Br)ccc2c1C	22	-8	3	4	-2	18*	20*	38*
O=C(COC(=O)c1ccc2c(c1)OCO2)NCc1ccc(Cl)cc1	27	3	1	-5	-3	12*	6	19*
COC(=O)c1sc(NC(=O)COc2ccc(OC)cc2)nc1C	13	-1	1	-4	1	8	/	/
CS(=O)(=O)c1ccc2nc(NC(=O)c3ccc(Cl)cc3)sc2c1	/	3	1	11	0	58*	51*	65*
Cc1cc2ccccc2n1CCNC(=O)C1CCCCC1	26	-1	0	-2	3	11*	8	8	PG9 binder DR=i;PGV04 DR counter=i;PG126 DR counter=i
O=c1c(Br)c(Br)cnn1-c1ccccc1	/	-8	-9	/	-10	13*	18*	28*
N#Cc1c(NC(=O)C2CC=CCC2C(=O)O)sc2c1CCCCCC2 (configuration not stated)	18	2	2	-1	3	11*	9.0*	9.4*

Screens deposited in PubChem by several laboratories.
